Assay outcomes (PubChem BioAssay)
hNpr1 antagonist = blocks ANP-stimulated signaling of human Npr1 receptor. HEK293 hNpr1 GloSensor cGMP, ANP-stimulated luminescence. Potency, µM (series often up to 46.3 µM), usual class: inhibitors. 76,000 compounds, 1.6% hits; calls by dose curve; further: nearly all actives have a fitted effect of over 60% in size
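Compound pre-incubated 30 min at room temperature on GloSensor-loaded HEK293 cells stably carrying hNpr1 and the pGS-40F cGMP biosensor. Stimulation uses hNppA at 0.1 nM final; luminescence is taken at baseline and 20 min post-agonist.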
NIH3T3 tox = NIH 3T3 cell cytotoxicity. NIH 3T3 viability, CellTiter-Glo ATP luminescence, 48-72 h. Potency, µM (highest dose often 96.7 µM), actives largely listed as inhibitors. 94,000 compounds, 4.3% hits; further: nearly all actives have a fitted effect of over 55% in size
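ATP-dependent luminescence (CellTiter-Glo) served as the viability signal for NIH 3T3 cells treated with compound for 48 or 72 hr at 37 °C.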
GPT2 inhibitor = blocks human glutamate pyruvate transaminase 2. AID 1671188. Recombinant GPT2, coupled pyruvate oxidase/HRP Amplex Red fluorescence. Q8TD30. 100,000 compounds, 0.25% hits. Potency, µM (top dose mostly 57.7 µM), most hits filed as inhibitors; further: nearly all actives have a fitted effect of over 60% in size
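Fluorescence of coupled pyruvate oxidase/HRP/Amplex Red system (50uM Amplex, 30 min, dark) reports pyruvate formed by GPT2. Enzyme reaction: 10ng/uL GPT2, 2mM L-alanine, 250uM a-KG, 30 min room temperature, pH 7.5; 50uM AOA control.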
Luciferase inh = inhibitors of firefly (Photinus pyralis) luciferase | P08659 | purified P. pyralis luciferase, luminescence, biochemical | Potency, µM (doses to about 115 µM), actives largely listed as inhibitors | 76,000 compounds, 2.5% hits; further: nearly all actives have a fitted effect of over 65% in size
Target sequence (P08659 whole entry, looked up): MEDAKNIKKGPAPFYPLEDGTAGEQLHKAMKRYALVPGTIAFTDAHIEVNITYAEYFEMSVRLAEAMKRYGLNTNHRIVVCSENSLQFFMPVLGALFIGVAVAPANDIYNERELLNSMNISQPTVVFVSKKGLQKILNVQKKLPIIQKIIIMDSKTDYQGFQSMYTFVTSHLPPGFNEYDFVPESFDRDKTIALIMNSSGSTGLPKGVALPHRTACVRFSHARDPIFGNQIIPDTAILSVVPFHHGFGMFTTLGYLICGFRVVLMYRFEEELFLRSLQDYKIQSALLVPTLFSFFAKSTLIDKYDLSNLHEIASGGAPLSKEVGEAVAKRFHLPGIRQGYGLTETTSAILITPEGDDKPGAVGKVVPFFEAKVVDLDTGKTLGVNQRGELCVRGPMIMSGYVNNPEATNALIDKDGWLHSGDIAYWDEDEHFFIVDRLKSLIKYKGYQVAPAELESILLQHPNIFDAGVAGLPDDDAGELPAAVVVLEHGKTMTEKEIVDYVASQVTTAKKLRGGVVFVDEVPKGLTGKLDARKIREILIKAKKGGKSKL
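Luminescence read by CCD imaging after purified firefly luciferase (10nM final) was added to substrate buffer holding 10uM D-luciferin and 10uM ATP, pH 7.5, pre-dosed with compound.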
HEK293 tox = cytotoxic compounds in HEK 293 cells. HEK 293 viability, ATP luminescence (CellTiter-Glo), 48-72 h. Potency, µM (series often up to 115 µM), usual class: inhibitors. 94,000 compounds, 6.6% hits. AID 1345083; further: nearly all actives have a fitted effect of over 60% in size
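Luminescence from cellular ATP, measured with CellTiter-Glo, indicates HEK 293 viability. Cells plated at 250 cells/well are treated with compound for 48 or 72 hr at 37 degree Celsius before reagent addition.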
Large screens that a line does not name were inactive; ! = a repeat was not active. Sampled rows, rich in hits. Any-hit rate of the full collection: about 10%. Unless noted, the call rests on the fitted dose curve; in most records, active means well fitted curve in the direction sought with a large enough effect; inconclusive means small, poorly fitted or top-dose-only effect, or another doubt; inactive means no such curve, though single readings can be large; an effect the other way counts as inactive or inconclusive.

O=C(N[C@H]1CCN2C(=O)c3cc(-c4ccc5c(c4)OCO5)ccc3NC(=O)[C@H]12)c1cccc(F)c1	NIH3T3 tox 79.4µM, HEK293 tox inconclusive
CCCCCC(=O)Nc1ccc([C@H]2OCC(=O)N(Cc3nccn3C)[C@@H]2CO)cc1	Luciferase inh 70.8µM
COc1cccc(S(=O)(=O)N2CCCCCNC(=O)CC2c2ccccc2)c1 (stereo not drawn)	HEK293 tox inconclusive
COc1ccc(CNC(=O)c2noc(-c3ccc(F)cc3)n2)cc1OC	hNpr1 antagonist inconclusive, HEK293 tox inconclusive
N#Cc1ccc(CN2CCCC3(C2)NC(=O)c2ccccc2O3)cc1 (stereo not drawn)	hNpr1 antagonist inconclusive, NIH3T3 tox inconclusive, HEK293 tox 89µM
COc1ccc(NC(=O)N2CC(Oc3cccc(-c4nc(C)no4)c3)C2)cc1	NIH3T3 tox inconclusive, HEK293 tox inconclusive (no result: hNpr1 antagonist, Luciferase inh)
CCOC(=O)C1c2c(OC)ccc3c2C(=CC(C)(C)CO3)CN1Cc1ccccc1 (stereo not drawn)	NIH3T3 tox inconclusive, HEK293 tox 45µM (no result: hNpr1 antagonist, GPT2 inhibitor, Luciferase inh)
Cc1ccc(C(=O)N2CCN(Cc3ccccc3-c3ccccc3F)CC2)cc1	NIH3T3 tox inconclusive, HEK293 tox inconclusive (no result: hNpr1 antagonist, Luciferase inh)
NC[C@@H]1O[C@H](c2ccccc2)Cc2c1ccc(O)c2O	GPT2 inhibitor 20µM (no result: hNpr1 antagonist, NIH3T3 tox, Luciferase inh, HEK293 tox)
CC(C)(N)c1ccc(-c2nc3ccccc3nc2-c2ccccc2)cc1	none (no result: hNpr1 antagonist, NIH3T3 tox, Luciferase inh, HEK293 tox)
O=C(NCC1CC1)c1ccc2nnc(-c3cccc(C(F)(F)F)c3)n2c1	NIH3T3 tox inconclusive, HEK293 tox inconclusive (no result: hNpr1 antagonist, Luciferase inh)
OC[C@@H]1CN(Cc2ccco2)C[C@H]1c1nc(-c2ccncc2)no1	Luciferase inh inconclusive, HEK293 tox inconclusive
Cn1cc(CN2CCCC(CCc3cccc(C(F)(F)F)c3)C2)cn1 (stereo not drawn)	NIH3T3 tox inconclusive, HEK293 tox inconclusive
COc1ccc(NC(=O)c2nc3sccn3c2-c2ccc(C)cc2)cc1	none (no result: hNpr1 antagonist, Luciferase inh)
O=C(NC1CCCN(c2cc(-c3ccc(F)cc3)[nH]n2)C1)c1cccc(Br)c1 (stereo not drawn)	NIH3T3 tox inconclusive, HEK293 tox 32µM
Cc1noc2c(NCC3CCOCC3)cc(-c3cccnc3)nc12	NIH3T3 tox inconclusive
COc1ccc(-c2nc(-c3ccccc3)nc3c2CN(C(=O)c2ccc(C(F)(F)F)cc2)CC3)cc1	HEK293 tox inconclusive
COc1ccccc1-c1cnc(Nc2ccc(Cl)cn2)c2c1CCO2	NIH3T3 tox inconclusive, Luciferase inh inconclusive, HEK293 tox 63µM
OCC1COCCN(Cc2csc(-c3ccc(C(F)(F)F)cc3)n2)C1 (stereo not drawn)	NIH3T3 tox inconclusive, Luciferase inh inconclusive, HEK293 tox inconclusive
O=C(Cn1nc2c(cc1=O)CCCCC2)N1CCN(Cc2ccccc2Cl)CC1	HEK293 tox inconclusive
CC1=C[C@@H](CNC(=O)CN(C)C)[C@H](C(C)C)C[C@H]1Cc1nnc(-c2ccccc2F)o1	NIH3T3 tox 32µM, HEK293 tox inconclusive
COc1ccc2[nH]c(C(=O)N3CCCN(S(=O)(=O)c4ccccc4)CCC(=O)NCC3)cc2c1	HEK293 tox inconclusive
FC(F)(F)c1cccc(-c2cc(-c3ccncc3)c3cncn3c2)c1	NIH3T3 tox 35.5µM, GPT2 inhibitor inconclusive, HEK293 tox inconclusive
Cc1ccc2nc(C3CCCN(CC4CCCC4)C3)[nH]c(=O)c2c1 (stereo not drawn)	NIH3T3 tox inconclusive, HEK293 tox 71µM!
CN1CCCC1CCNc1nccc(-c2cnn(-c3ccc(F)cc3)c2)n1 (stereo not drawn)	NIH3T3 tox inconclusive, Luciferase inh inconclusive, HEK293 tox 45µM
Cc1cc(-c2cc3c(cn2)CN(Cc2ccc(C(F)(F)F)cc2)CCN3)ccn1	hNpr1 antagonist 28µM, NIH3T3 tox 79µM, Luciferase inh 63µM, HEK293 tox 63µM
Cc1ccccc1N1CCN(C(=O)c2ccc3c(c2)N(C)C2CCCCCN2C3=O)CC1 (stereo not drawn)	NIH3T3 tox inconclusive, HEK293 tox 45µM
CNC(=O)c1cc(C2CC2)nc2c1c(C1CCN(C(=O)c3ccccc3Cl)CC1)nn2C	none (no result: hNpr1 antagonist, GPT2 inhibitor, Luciferase inh)
COCCn1ccc2c(C3=CCOCC3)nc(-c3cccc(CO)c3)cc21	NIH3T3 tox 12.6µM, HEK293 tox inconclusive
Cn1cc(-c2cnc3[nH]cc(CC(=O)Nc4ccc(N5CCOCC5)cc4)c3c2)cn1	HEK293 tox inconclusive
CN1CCCC2(C1)CN(C)c1ccc(C(=O)NCC3CCCCC3)cc12 (stereo not drawn)	NIH3T3 tox 89.1µM, HEK293 tox 112µM
O=C(Cc1cccc(F)c1)N1CCCC(Cc2nc(C3CCOCC3)no2)C1 (stereo not drawn)	none
C[C@H]1CCCN1C(=O)c1nnc(COc2ccc(C#N)cc2)n1-c1cccnc1	NIH3T3 tox 40µM, HEK293 tox inconclusive
Cc1ccc(-c2nc(C(=O)NCc3ccccc3F)no2)cc1	Luciferase inh 22µM
CC(=O)N1CCN(c2nc3c(s2)CC(C(=O)Nc2ccc(F)c(Cl)c2)CC3)CC1 (stereo not drawn)	hNpr1 antagonist inconclusive, NIH3T3 tox 20µM, HEK293 tox 7.9µM
CN1CCN(c2cc(=O)c3ccnc(-c4cn[nH]c4)c3o2)CC1	NIH3T3 tox inconclusive
Cc1cc(C)cc(-c2ccc(CN3CCCC(NC(=O)Cc4cccc(Cl)c4)C3)cc2)c1 (stereo not drawn)	NIH3T3 tox inconclusive, HEK293 tox 25.1µM (no result: hNpr1 antagonist, Luciferase inh)
O=C(c1ccccc1Cl)N1CCN(CCCn2nc3n(c2=O)CCCC3)CC1	none (no result: hNpr1 antagonist, GPT2 inhibitor, Luciferase inh)
CC(C)C[C@@H]1N[C@H](C(=O)NCCN2CCOCC2)Cc2cn(Cc3ccccn3)c3cccc1c23	NIH3T3 tox inconclusive, HEK293 tox inconclusive
CCOc1ccccc1NC(=O)N1CCC2(CC1)CC(Cc1nc(-c3ccncc3)no1)CCO2 (stereo not drawn)	NIH3T3 tox inconclusive, HEK293 tox inconclusive
CN(C)CCNC(=O)c1ccc2c(c1)C1(CCN(CC3CC3)C1)CN2Cc1ccccc1 (stereo not drawn)	NIH3T3 tox 32µM, HEK293 tox 45µM
COCCN1C(=O)N(Cc2cccc3ccccc23)C(=O)C12CCN(Cc1cn(C)nc1C)CC2	none
CC(C)c1cccc(NC(=O)CN2C(=O)NC(c3ccccc3Cl)C3=C2COC3=O)c1 (stereo not drawn)	NIH3T3 tox inconclusive, Luciferase inh inconclusive, HEK293 tox 40µM
Cc1nc(-c2cccc(Cl)c2)n(CC(=O)Nc2ccccc2F)c(=O)c1CCO	NIH3T3 tox inconclusive, HEK293 tox 44.7µM
COCCCn1c(=O)c(C(=O)N2CCN(C(=O)c3ccccc3OC)CC2)nc2cccnc21	none (no result: hNpr1 antagonist, Luciferase inh)
